PTHR1 ag: PTHR1 (human) receptor agonism; HEK293 GP2 PTHR1 cells, GloSensor cAMP luminescence, 1 h; Potency, µM (titrated, usually from 115 µM), for inactives: top-dose activation, hits mostly activators; 410,000 tested, 0.075% active; note: potency is the fitted concentration of half-maximal effect; nearly all actives have a fitted effect of over 55% in size
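HEK-293-derived GP2 cells expressing PTHR1 and a GloSensor cAMP reporter, 3,000/well, plated overnight, given luciferin plus IBMX (each 0.5 mM as added) for 1 h at 37 °C, then compound for 1 h at 37 °C. Luminescence was read after 15 min at room temperature.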
TRHR PAM: allosteric enhancers of human TRH receptor; AID 493056; 360,000 tested, 0.66% active; TRHR cells, fluo-8 calcium fluorescence, EC20 TRH enhancement; enhancement, % at 2 µM; P34981; in the data active = enhancement above about 30%; note: 0% is about no effect
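Enhancer read-out: after compound pinning and an initial kinetic agonist-mode read, an EC20 of TRH (10 nM final) was injected and fluo-8 calcium signal (Ex 480/Em 530) followed at 1 s/cycle for 100 cycles in TRHR-expressing cells.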
GLP1R cytotox: cytotoxicity counter-screen for GLP-1 receptor inverse agonists | HEK293 cAMP-luciferase reporter cells, luminescence, 24 h | Potency, µM (highest dose often 38.3 µM), without a hit: top-dose activity change, negative = inhibition, actives largely listed as inhibitors | 410,000 tested, 0.13% active | AID 624418;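 note: loss of luciferase light is scored as toxicity; potency is the fitted concentration of half-maximal effect; % is set by controls: 0 for no effect and ±100 for the full control effect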
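Seeding density was 200 cells/uL; after overnight-length (12 h) culture, 23 nL compounds went on for 24 h at 37 °C. Readout used a luciferase detection reagent, luminescence taken after 12 min at room temperature.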
GLP-1R agonist: activates the human GLP-1 receptor | Potency, µM (doses to about 45.6 µM), for inactives: at the highest dose activation, most hits filed as activators | P43220 | 380,000 tested, 0.007% active | HEK293 GLP-1R CRE-luciferase, luminescence, 4-6 h; cells express a hypersensitive GLP-1R form; note: potency is the fitted concentration of half-maximal effect; % of control where 0% means no effect
Target sequence (P43220 whole entry, looked up): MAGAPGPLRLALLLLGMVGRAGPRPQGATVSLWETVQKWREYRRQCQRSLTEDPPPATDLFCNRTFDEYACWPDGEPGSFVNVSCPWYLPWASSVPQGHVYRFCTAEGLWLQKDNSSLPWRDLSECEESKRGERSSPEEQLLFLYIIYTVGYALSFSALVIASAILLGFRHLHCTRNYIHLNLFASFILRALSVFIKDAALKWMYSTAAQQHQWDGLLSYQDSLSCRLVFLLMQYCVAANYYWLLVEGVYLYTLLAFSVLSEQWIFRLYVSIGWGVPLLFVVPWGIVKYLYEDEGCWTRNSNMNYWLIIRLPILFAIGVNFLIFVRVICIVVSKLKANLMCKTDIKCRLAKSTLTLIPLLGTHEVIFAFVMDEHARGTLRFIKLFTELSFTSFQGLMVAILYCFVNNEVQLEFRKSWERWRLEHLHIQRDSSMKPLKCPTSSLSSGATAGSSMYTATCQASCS
GLP1R inv ag: acts as inverse agonist at human GLP-1 receptor. P43220. HEK293 GLP-1R CRE-luciferase, luminescence, 24 h; GLP-1R form is constitutively active. Potency, µM (titrated, usually from 38.3 µM), for inactives: top-dose activity change, negative = inhibition, hits mostly inhibitors. 410,000 tested, 1.6% active. AID 624417; note: potency is the fitted concentration of half-maximal effect; % is set by controls: 0 for no effect and ±100 for the full control effect; nearly all actives have a fitted effect of over 55% in size
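Using stably transfected HEK293 (constitutively active GLP-1R, cAMP-luciferase reporter), compounds were incubated 24 hr and luciferase measured by luminescence.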
TRHR agonist: TRH receptor (human) agonism; 360,000 tested, 0.18% active; TRHR cells, calcium flux fluo-8, FDSS agonist mode; activation, % at 2 µM; in the data active = activation above about 30%; note: 0% is about no effect
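Agonist-mode FDSS calcium read (Ex 480/Em 530, 1 s cycles) in 1536-well TRHR cells with fluo-8 dye, after 10-cycle baseline and 23 nL compound addition; TRH at EC20 (10 nM final) added afterwards for the enhancer phase.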
Numbers without * were called inactive; i = inactive; ? = inconclusive; . = not tested or not shown; [ ] = dose if it differs, or a comment. In the library only some 2.4% were active in any assay of this set; here they are far more common. Unless noted, calls come from the whole dose curve; as a rule, active = well fitted curve in the direction sought with a large enough effect; inconclusive = small, poorly fitted or top-dose-only effect, or another doubt; inactive = no such curve, though single readings can be large; an effect the other way counts as inactive or inconclusive.

SMILES	PTHR1 ag	TRHR PAM	GLP1R cytotox	GLP-1R agonist	GLP1R inv ag	TRHR agonist
COc1cccc2cc(-c3nc4ccccc4o3)c(=O)oc12	-65%	11	145%	3%	16%	2
C(=C\n1nnc2ccccc21)/c1ccccn1	-2%	-3	1%	-1%	?	0
COc1nnc(-c2ccc(N3CCCCC3)c(NC(=O)c3ccccc3Cl)c2)c2ccccc12	-48%	-10	-11%	.	3.5µM*	0
Clc1ccc(Cn2ncc3c(N4CCCC4)ncnc32)cc1	i	11	-4%	15%	32%	-1
CCC(C)N1C(=O)/C(=C/c2c(NCCCOC(C)C)nc3c(C)cccn3c2=O)SC1=S (stereo not given)	i	-6	15%	-3%	-2%	34*
COc1ccccc1NS(=O)(=O)c1cc(C(=O)N2CCN(C/C=C/c3ccccc3)CC2)ccc1C	-6%	0	-11%	-1%	10µM*	1
COc1ccc(-c2cc3ccc(O)c(CN4CCC(C)CC4)c3oc2=O)cc1OC	-9%	-4	i	.	14%	1
CCOC(=O)N1CCN(C(=O)C[C@@H]2C[C@@]3(C(=O)OC)CCCCC=C3N(Cc3ccc(Cl)cc3Cl)C2=O)CC1	-2%	.	-14%	-2%	11µM*	.
COCCn1c(C)cc(C(=O)CSc2cc(C)c3ccccc3n2)c1C	-17%	-6	10%	1%	13µM*	-1
O=S(=O)(NCc1ccco1)c1cnc(Cl)c(Br)c1	-17%	0	-18%	-9%	-18%	0
O=S(=O)(NC1c2cccc3cccc(c23)C1N1CCNCC1)c1ccccc1 (stereo not given)	i	-1	-25%	4%	10µM*	1
CCN1CCN(C(=O)C2=CC(c3ccc(OC)cc3)=NS(=O)(=O)N2C)CC1	-16%	4	-2%	-1%	0%	0
O=C(c1cc(Cl)ccc1Cl)N1CCN(c2ccccn2)CC1	i	-9	-3%	16%	16%	0
CC1(C)Cc2cccc(OCC(=O)N3CCN(c4ccccc4F)CC3)c2O1	-19%	7	9%	12%	?	0
O=C(NCCC1=CCCCC1)c1ccc2c(c1)N(Cc1ccc(Cl)cc1)C(=O)c1ccccc1S2=O (stereo not given)	i	-5	0%	1%	16%	0
CCOc1ccc(CCN2C(=S)N([C@@H](CC(C)C)CN3CCCC3CN3C(=S)NC[C@@H]3Cc3ccc(O)cc3)C[C@@H]2CC(C)C)cc1 (stereo not given in full)	i	.	-4%	9%	10µM*	.
Cc1cccc(C)c1NC(=O)N1CCCCCCC1	?	39*	10%	3%	-23%	0
O=C(NCCNC(=O)c1ccccc1Br)c1ccccc1Br	i	0	21%	2%	11%	0
O=C(CN1CCN(c2nc(-c3ccc(F)cc3)cs2)CC1)NCc1ccc2c(c1)OCO2	-44%	9	0%	7%	?	0
CN(C)C(CNC(=O)CN1C(=O)NC2(CCCC2)C1=O)c1ccccc1 (stereo not given)	10%	1	1%	-6%	17%	2
O=c1c(-c2ccccc2)nc2ccccc2n1C(c1ccccc1)c1nc2ccccc2[nH]1 (stereo not given)	-44%	.	-22%	.	1.6µM*	.
COc1ccccc1NS(=O)(=O)c1ccc(C)c(NC(=O)NC2CCCCC2)c1	-41%	-4	-8%	5%	11µM*	0
O=C(NC1CCCCC1)c1n[nH]c2c1CCCCC2	-93%	-4	5%	-8%	2.5µM*	0
C/C(=N\NC(=S)NC1CCCCC1)c1ccc(O)cc1	?	3	?	27%	?	0
Cc1c(NC(=O)COC(=O)C(c2ccc(Cl)cc2)C(C)C)c(=O)n(-c2ccccc2)n1C (stereo not given)	-9%[57.5 µM]	2	-16%	-5%	-13%	0
SMILES	PTHR1 ag	TRHR PAM	GLP1R cytotox	GLP-1R agonist	GLP1R inv ag	TRHR agonist
COc1ccc(N2C(=O)CS/C2=N\C(=S)Nc2ccccc2)cc1	i	-6	?	9%	13µM*	-1
Cc1nn(-c2ccccc2)cc1/C=N/NS(=O)(=O)c1ccccc1	i	-1	-15%	5%	-22%	-1
CC1CN(C(=O)c2cccc(COc3ccccc3Cl)c2)CC(C)O1 (stereo not given)	-48%	3	-15%	24%	-18%	0
CC(C)(O)CN(C(=O)c1ccccc1)C1CCCCC1	-23%	.	-6%	-11%	14%	.
O=C(N/N=C/c1ccc(OC(=O)c2ccccc2Cl)cc1)c1ccccn1	-8%	31*	8%	-9%	14%	0
CC(C)(C)NC(=O)CSc1ncnc2c1nnn2Cc1ccccc1Cl	-13%[57.5 µM]	3	-27%	-11%	4µM*	0
C/C(CCc1ccc2c(c1)OCO2)=N\NC(=S)NC(C)C	26%	-1	3.2µM*	-2%	?	0
CC(C)(C)NC(=O)NC(=O)COc1ccc(Br)cc1Br	-32%	6	-7%	13%	10µM*	1
COc1cc([C@@H]2c3cc4c(cc3[C@@H](O[C@@H]3O[C@H]5CO[C@H](C)O[C@H]5[C@H](O)[C@@H]3O)[C@H]3COC(=O)[C@H]23)OCO4)cc(OC)c1OP(=O)(O)O	.	.	.	11%	.	.
O=C(Nc1ccc(Cl)c(S(=O)(=O)N2CCOCC2)c1)c1ccc2c(c1)OCO2	-47%	.	-17%	0%	11µM*	.
C(=N\Nc1ccc2ccccc2n1)/c1ccc2c(c1)OCCO2	-25%	0	-8%	-3%	-75%	0
Cn1c(=O)[nH]c(=O)c2c1nc(N1CCCCC1)n2CCOc1ccccc1	i	-3	3%	0%	11%	-1
O=S(=O)(c1ccccc1)c1nc(-c2cccs2)oc1N1CCCCC1	i	36*	1%	.	0%	0
COc1ccc2cc(Br)ccc2c1CC(=O)NC(C)(C)C	i	0	3%	2%	13µM*	-1
Cc1onc(-c2c(F)cccc2Cl)c1C(=O)OCC(=O)c1c[nH]c2ccccc12	i	-1	-1%	9%	8.9µM*	0
COc1ccc(-c2csc(N(CCCN(C)C)C(=O)c3ccccc3C)n2)cc1	i	-1	?	-3%	2.8µM*	4
C=CC[C@H](CC(=O)NCCO)C(=O)N[C@@H](COC(=O)[C@@H](CC=C)Cc1ccc(F)cc1)Cc1ccccc1	i	.	4%	-1%	-4%	.
COC(=O)c1ccc(N2CCN(c3ccccc3)CC2)nc1	-18%	-6	3%	9%	16%	1
Cc1csc2nc(CSc3ccc(Cl)cc3)cn12	-27%	5	-9%	0%	?	-1

High-throughput results deposited in PubChem BioAssay by National Center for Advancing Translational Sciences (NCATS).
